Laboratory results as given in PubChem BioAssay.
“And” between values parts separate entries of the source, which are not always exact repeats. Equal values may be shown once. Inconclusive results are not listed. The source made the active and inactive calls.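 Rule for the calls, unless noted: active = normalized viability below 100% at a tested concentration; inactive = the rest.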

What was measured:
[1] = growth inhibition of DIPG glioma cells, dose response, cell-based, SU-DIPG-XVII, MIPE5.0, CellTiter-Glo, qHTS (AID 1347060; cut-off not given, nearly all actives have AC50 up to about 26 µM;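 note: cells exposed to compound for 48 hours before viability readout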); settings: SU-DIPG-XVII viability, CellTiter-Glo ATP luminescence
[2] = growth inhibition of DIPG glioma cells, dose response, cell-based, SU-DIPG-XIII, MIPE4.0, CellTiter-Glo, qHTS (AID 1347061; cut-off not given, nearly all actives have AC50 up to about 37 µM;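 note: cells exposed to compound for 48 hours before readout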); settings: SU-DIPG-XIII viability, CellTiter-Glo ATP luminescence
[3] = growth inhibition of DIPG glioma cells, dose response, cell-based, JHH-DIPG-1, MIPE4.0, CellTiter-Glo, qHTS (AID 1347062; cut-off not given, nearly all actives have AC50 up to about 27 µM;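 note: cells exposed to compound for two days before readout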); settings: JHH-DIPG-1 viability, CellTiter-Glo ATP luminescence
[4] = growth inhibition of DIPG glioma cells, dose response, cell-based, SU-DIPG-IV, MIPE4.0, CellTiter-Glo, qHTS (AID 1347063; cut-off not given, nearly all actives have AC50 up to about 30 µM;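 note: compound exposure lasted 48 hours before the viability readout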); settings: SU-DIPG-IV viability, CellTiter-Glo ATP luminescence
[5] = growth inhibition of DIPG glioma cells, dose response, cell-based, SU-DIPG-XIII, MIPE5.0, CellTiter-Glo, qHTS (AID 1347064; cut-off not given, nearly all actives have AC50 up to about 23 µM;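 note: cells exposed to compound for 48 hours before the viability read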); settings: SU-DIPG-XIII viability, CellTiter-Glo ATP luminescence
[6] = viability loss in pontine glioma line – cell-based, SU-DIPG-XXV, MIPE5.0, CellTiter-Glo, qHTS, dose response (AID 1347065; cut-off not given, nearly all actives have AC50 up to about 26 µM;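 note: cells exposed to compound for 48 hours before ATP readout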); settings: CellTiter-Glo ATP luminescence
[7] = SU-DIPG-VI glioma cell viability, MIPE4.0 library, CellTiter-Glo luminescence, qHTS (AID 1347066; cut-off not given, nearly all actives have AC50 up to about 30 µM;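 note: cells exposed to compound for 48 hours before readout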); settings: CellTiter-Glo ATP luminescence
[8] = JHH-DIPG-1 glioma cell viability, MIPE5.0 library, CellTiter-Glo luminescence, qHTS (AID 1347067; cut-off not given, nearly all actives have AC50 up to about 26 µM;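 note: cells exposed to compound for 48 hours before readout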); settings: JHH-DIPG-1 glioma viability, CellTiter-Glo ATP luminescence
[9] = sensitizers of A549 cells to miR-34 induction, primary screen, imaging, A549 dox-inducible miR-34, nuclei and caspase counts (AID 1347080;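 active = compounds whose cell count with miR-34 switched on is under 0.7 times the count with it off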); settings: A549 miR-34 inducible, Hoechst nuclei count, 48 h
[10] = modifiers of HSF1 nuclear foci, imaging, Selleck Cancer Library (AID 1347162; in the data active = plate-normalised HSF1 focus index below about 0.46); settings: human cells, at 10 µM; SSMD: measured here: HSF1 foci SSMD mean; cell count: measured here: cell number; plate-normalised HSF1 focus index: stronger effect = lower value
[11] = survival rescue of mitochondrial mutant cells in low glucose, primary screen, MELAS cybrids, Rieske KO mouse fibroblasts, CellTiter-Glo (AID 1508586;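 active = mean z-score across replicates of 1.96 or higher in either the MELAS or the Rieske mutant cell line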;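 note: z relative to plate mean and SD of compound and empty wells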)
[12] = ovarian cancer cell viability with rucaparib, profiling panel, oncology-focused library, rucaparib conditional (AID 1508598); settings: patient-derived ovarian cancer cells, CellTiter-Glo viability, 144 h, stronger effect = lower value
[13] = SU-DIPG-XXV glioma cell viability, MIPE5.0 library, qHTS (AID 1347068; cut-off not given, nearly all actives have IC50 up to about 30 µM)
[14] = LFS_MB_P medulloblastoma growth inhibition, cell-based, chromothripsis tumors, cisplatin or BGB combos (AID 1671449; in the data active = inhibition above about 80%;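 note: cells exposed for 96 hours; 0% = vehicle DMSO and 100% = killing by high DMSO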); settings: LFS_MB_P medulloblastoma cells
[15] = HDN33 neuroblastoma growth inhibition, cell-based, chromothripsis tumors, cisplatin or BGB combos (AID 1671450; in the data active = inhibition above about 80%;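 note: cells exposed to compound for four days; 0% = vehicle DMSO and 100% = cell killing by high DMSO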); settings: HDN33 neuroblastoma cells, stronger effect = higher value
[16] = ICB984 medulloblastoma cell growth inhibition, synergistic combos for chromothripsis tumors, cisplatin or BGB combos (AID 1671451; call rule not given here;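 note: cells exposed for 96 hours before readout; 0% = vehicle DMSO and 100% = killing by high DMSO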); settings: ICB984 medulloblastoma cells, drug combinations, stronger effect = higher value
[17] = HTB85 osteosarcoma cell growth inhibition, synergistic combos for chromothripsis tumors, BGB or cisplatin IC20 combos (AID 1671453; in the data active = inhibition above about 80%;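 note: cells exposed for 96 hours before readout; 0% = vehicle DMSO and 100% = high DMSO killing control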); settings: HTB85 osteosarcoma cells, drug combinations, stronger effect = higher value
[18] = MDA-MB-436 breast carcinoma cell growth inhibition, synergistic combos for chromothripsis tumors, BGB or cisplatin combos (AID 1671458; call rule not given here;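 note: cells exposed for 96 hours; 0% = vehicle DMSO and 100% = killing by high DMSO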); settings: MDA-MB-436 breast carcinoma growth inhibition, drug combinations, stronger effect = higher value
[19] = growth inhibition of BT084 medulloblastoma cells, cell-based, ICGC_MB145, cisplatin and BGB IC40 combos (AID 1671461; in the data active = inhibition above about 80%;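 note: cells exposed to drugs for 96 hours; 0% = vehicle DMSO and 100% = high DMSO full killing control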); settings: drug combinations, stronger effect = higher value
[20] = growth inhibition of RCMB18 medulloblastoma cells, cell-based, cisplatin and BGB IC40 combos (AID 1671462; in the data active = inhibition above about 80%;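 note: cells exposed to compound for four days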); settings: stronger effect = higher value

CCCCCCCCc1ccc(CCC(N)(CO)CO)cc1
AC50 [1]: 10500 nM (active)
AC50 [2]: 23500 nM (active)
AC50 [3]: 9350 nM (active)
AC50 [4]: 3720 nM (active)
AC50 [5]: 18600 nM (active)
AC50 [6]: 10500 nM (active)
AC50 [7]: 23500 nM (active)
AC50 [8]: 10500 nM (active)
fold change ([9]; stronger effect = lower value, cell number ratio, induced over uninduced): 0.951 (inactive) and 0.892 (inactive)
fold change ([9]; measured here: relative caspase fold change +Dox/-Dox): 0.756 and 0.682
cell count ([9]; measured here: total cells with miR-34 induction, stronger effect = lower value): 5440 and 7580
cell count ([9]; measured here: total cells without miR-34 induction): 5720 and 8490
SSMD [10]: -8.05
cell count [10]: 3980
plate-normalised HSF1 focus index [10]: 0.589 (inactive)
z-score ([11]; MELAS cybrid survival, CellTiter-Glo 48 h, stronger effect = higher value): -0.312 (inactive)
z-score ([11]; Rieske KO mouse fibroblast survival, CellTiter-Glo 72 h): -0.433
viability ([12]; at 0.000305 µM, OCI-C5x cells, with rucaparib 10 µM, 100% = cells with rucaparib alone): 106% (inactive)
viability ([12]; at 0.000305 µM, OCI-C5x cells, without rucaparib): 117% (inactive)
viability ([12]; at 0.000305 µM, OCI-P5x cells, with rucaparib 20 µM, 100% = cells with rucaparib alone): 107% (inactive)
viability ([12]; at 0.000305 µM, OCI-P5x cells, without rucaparib): 111% (inactive)
viability ([12]; at 0.00122 µM, OCI-C5x cells, with rucaparib 10 µM, 100% = cells with rucaparib alone): 110% (inactive)
viability ([12]; at 0.00122 µM, OCI-C5x cells, without rucaparib): 112% (inactive)
viability ([12]; at 0.00122 µM, OCI-P5x cells, with rucaparib 20 µM, 100% = cells with rucaparib alone): 89.4% (active)
viability ([12]; at 0.00122 µM, OCI-P5x cells, without rucaparib): 98% (active)
viability ([12]; at 0.00488 µM, OCI-C5x cells, with rucaparib 10 µM, 100% = cells with rucaparib alone): 101% (inactive)
viability ([12]; at 0.00488 µM, OCI-C5x cells, without rucaparib): 122% (inactive)
viability ([12]; at 0.00488 µM, OCI-P5x cells, with rucaparib 20 µM, 100% = cells with rucaparib alone): 93.5% (active)
viability ([12]; at 0.00488 µM, OCI-P5x cells, without rucaparib): 103% (inactive)
viability ([12]; at 0.0195 µM, OCI-C5x cells, with rucaparib 10 µM, 100% = cells with rucaparib alone): 111% (inactive)
viability ([12]; at 0.0195 µM, OCI-C5x cells, without rucaparib): 120% (inactive)
viability ([12]; at 0.0195 µM, OCI-P5x cells, with rucaparib 20 µM, 100% = cells with rucaparib alone): 92.4% (active)
viability ([12]; at 0.0195 µM, OCI-P5x cells, without rucaparib): 106% (inactive)
viability ([12]; at 0.0781 µM, OCI-C5x cells, with rucaparib 10 µM, 100% = cells with rucaparib alone): 102% (inactive)
viability ([12]; at 0.0781 µM, OCI-C5x cells, without rucaparib): 106% (inactive)
viability ([12]; at 0.0781 µM, OCI-P5x cells, with rucaparib 20 µM, 100% = cells with rucaparib alone): 88.8% (active)
viability ([12]; at 0.0781 µM, OCI-P5x cells, without rucaparib): 53.5% (active)
viability ([12]; at 0.313 µM, OCI-C5x cells, with rucaparib 10 µM, 100% = cells with rucaparib alone): 112% (inactive)
viability ([12]; at 0.313 µM, OCI-C5x cells, without rucaparib): 108% (inactive)
viability ([12]; at 0.313 µM, OCI-P5x cells, with rucaparib 20 µM, 100% = cells with rucaparib alone): 108% (inactive)
viability ([12]; at 0.313 µM, OCI-P5x cells, without rucaparib): 113% (inactive)
viability ([12]; at 1.25 µM, OCI-C5x cells, with rucaparib 10 µM, 100% = cells with rucaparib alone): 103% (inactive)
viability ([12]; at 1.25 µM, OCI-C5x cells, without rucaparib): 121% (inactive)
viability ([12]; at 1.25 µM, OCI-P5x cells, with rucaparib 20 µM, 100% = cells with rucaparib alone): 64% (active)
viability ([12]; at 1.25 µM, OCI-P5x cells, without rucaparib): 50.7% (active)
viability ([12]; at 5 µM, OCI-C5x cells, with rucaparib 10 µM, 100% = cells with rucaparib alone): 90.1% (active)
viability ([12]; at 5 µM, OCI-C5x cells, without rucaparib): 129% (inactive)
viability ([12]; at 5 µM, OCI-P5x cells, with rucaparib 20 µM, 100% = cells with rucaparib alone): 26% (active)
viability ([12]; at 5 µM, OCI-P5x cells, without rucaparib): 0.383% (active)

CN(C)CCN(C)C(=O)c1ccc(NC(=O)Nc2ccc(-c3nc(N4CCOCC4)c4ccn(CC(F)(F)F)c4n3)cc2)cc1
AC50 [1]: 235 nM (active)
AC50 [2]: 743 nM (active)
AC50 [3]: 469 nM (active)
AC50 [4]: 33.2 nM (active)
AC50 [5]: 742 nM (active)
AC50 [6]: 332 nM (active)
AC50 [7]: 662 nM (active)
AC50 [8]: 1480 nM (active)
SSMD [10]: 1.02
cell count [10]: 7060
plate-normalised HSF1 focus index [10]: 1.06 (inactive)

O=C(/C=C/c1ccc(CN(CCO)CCc2c[nH]c3ccccc23)cc1)NO
AC50 [1]: 525 nM (active)
AC50 [2]: 1180 nM (active)
AC50 [3]: 235 nM (active)
AC50 [4]: 935 nM (active)
AC50 [5]: 332 nM (active)
AC50 [6]: 295 nM (active)
AC50 [7]: 235 nM (active)
AC50 [8]: 417 nM (active)
outcome [13]: inactive
inhibition ([14]; at 0.5 µM, stronger effect = higher value): -16.3% (inactive)
inhibition ([14]; measured here: combination with BGB IC20, at 0.005 µM): -29.5%
inhibition ([14]; measured here: combination with BGB IC40, at 0.005 µM): -69.2%
inhibition ([14]; measured here: combination with BGB IC40, at 0.05 µM): -42.5%
inhibition ([14]; measured here: combination with cisplatin, at 0.5 µM, stronger effect = higher value): -26.1%
inhibition ([14]; measured here: combination with cisplatin, at 5 µM, stronger effect = higher value): 114%
inhibition ([15]; BGB combo, at 5 µM): 99.9%
inhibition ([15]; at 0.5 µM): 99.3% (active)
inhibition ([15]; cisplatin combo, at 5 µM): 99.9%
inhibition ([15]; measured here: with BGB IC20 combination, at 0.5 µM): 98.5%
inhibition ([15]; measured here: with cisplatin IC20 combination, at 0.5 µM): 99.7%
inhibition ([15]; single agent, at 5 µM): 99.9%
inhibition ([16]; BGB IC20 combo, at 0.005 µM): 71.4%
inhibition ([16]; BGB IC40 combo, at 0.005 µM): 89.6%
inhibition ([16]; BGB IC40 combo, at 0.05 µM): 100%
inhibition ([16]; at 0.5 µM): -29.4% (inactive)
inhibition ([16]; cisplatin combo, at 0.05 µM): 101%
inhibition ([16]; cisplatin combo, at 0.5 µM): -36.3%
inhibition ([16]; cisplatin combo, at 5 µM): -4.27%
inhibition ([16]; measured here: 5 uM single agent, at 5 µM): 13.8%
inhibition ([17]; at 0.5 µM): 99.3% (active)
inhibition ([17]; measured here: with BGB IC20, at 0.5 µM): 98.7%
inhibition ([17]; measured here: with BGB IC20, at 5 µM): 99.9%
inhibition ([17]; measured here: with cisplatin IC20, at 0.5 µM): 99.9%
inhibition ([17]; measured here: with cisplatin IC20, at 5 µM): 99.9%
inhibition ([17]; single agent, at 5 µM): 99.9%
inhibition ([18]; at 0.5 µM): 63.3% (inactive)
inhibition ([18]; measured here: BGB combination, at 0.5 µM): 55.8%
inhibition ([18]; measured here: BGB combination, at 5 µM): 59.7%
inhibition ([18]; measured here: cisplatin combination, at 0.5 µM): 60.4%
inhibition ([18]; measured here: cisplatin combination, at 5 µM): 75.3%
inhibition ([19]; at 0.5 µM): 98.5% (active)
inhibition ([19]; cisplatin combination, at 0.5 µM): 101%
inhibition ([19]; cisplatin combination, at 5 µM): 104%
inhibition ([19]; measured here: BGB IC40 combination 0.05 uM, at 0.05 µM): 38.4%
inhibition ([19]; single agent, at 5 µM): 108%
inhibition ([20]; at 0.5 µM): 82% (active)
inhibition ([20]; cisplatin combo, at 5 µM): 98.9%
inhibition ([20]; measured here: BGB IC40 combination, at 0.05 µM): 6.39%
inhibition ([20]; measured here: combination with cisplatin, at 0.5 µM): 90.4%
inhibition ([20]; single agent, at 5 µM): 96.9%
